Results on 40 molecules are retold here after PubChem BioAssay (NCATS).

Inconclusive results are not listed. A number with no mark means an inactive call. Activity calls are given as the source filed them. Calls come from the whole dose curve; as a rule, active = well fitted inhibition curve with a large enough effect in the signal ratio, with a control signal flat (not every such curve was filed as active); inconclusive = small, poorly fitted or top-dose-only effect, or effect the other way, or a change in a side signal; inactive = no such curve, though single readings can be large or run the other way; the % refers to the signal ratio.
% is set by controls: 0 for no effect and ±100 for the full control effect.

For the experiment, the target named is Retinoic acid receptor RXR-alpha (Homo sapiens) (UniProt P19793). Description: qHTS assay for small molecule antagonists of retinoid X receptor alpha signaling (AID 588546). The following applies: HEK293T RXRa-UAS-bla, beta-lactamase ratio, antagonist mode. From the text: NIH Chemical Genomics Center [NCGC] U.S. Environmental Protection Agency [EPA] National Institutes of Environmental Health Sciences [NIEHS] National Toxicology Program [NTP] NCGC Assay Overview The Retinoid X receptor (RXR), a nuclear hormone receptor is expressed in liver, spleen, placenta, epidermis, central nervous system. These receptors are able to form homo and heterodimers with other nuclear receptors and due to this heterodimerizing ability, RXR functions as master regulators producing diverse physiological effects. Three subtypes of RXR exist; alpha, beta and gamma. Retinoid X receptor alpha (RXR-alpha) has potential roles in metabolic signaling pathways, skin alopecia, dermal cysts, cardiac development, insulin sensitization etc. Therefore screening environmental chemicals on RXR-alpha signaling can be used for the studies focused on such therapeutic applications.
Retinoic acid receptor RXR-alpha (Homo sapiens), sequence (P19793 whole entry, looked up): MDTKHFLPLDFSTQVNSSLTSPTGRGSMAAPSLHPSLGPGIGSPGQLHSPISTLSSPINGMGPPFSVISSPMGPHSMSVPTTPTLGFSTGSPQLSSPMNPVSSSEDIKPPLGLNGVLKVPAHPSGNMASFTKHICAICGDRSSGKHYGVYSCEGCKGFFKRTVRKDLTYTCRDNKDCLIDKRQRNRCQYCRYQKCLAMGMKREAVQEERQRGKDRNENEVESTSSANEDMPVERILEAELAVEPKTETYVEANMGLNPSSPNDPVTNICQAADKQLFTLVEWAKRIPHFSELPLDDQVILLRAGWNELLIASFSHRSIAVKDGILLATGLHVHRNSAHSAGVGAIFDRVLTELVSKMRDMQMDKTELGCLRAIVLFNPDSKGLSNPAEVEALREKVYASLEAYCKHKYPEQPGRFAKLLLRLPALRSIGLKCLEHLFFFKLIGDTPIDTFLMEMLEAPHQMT
NCGC Assay Protocol Summary Using a beta-lactamase reporter-gene under control of Retinoid X receptor--alpha (RXR-alpha) response element, a cell-based assay [GeneBLAzer (RXR-alpha -UAS-bla assay developed by Invitrogen] was used to measure RXR-alpha ligands signaling. GeneBLAzer RXR-alpha -UAS-bla HEK293T cells were used with assay medium containing 2% charcoal-stripped FBS. The assay was performed in clear bottom black Greiner 1536-well plates. Library compounds were measured for their ability to inhibit the reporter gene activity. Compounds were screened in a titration series in 1536-well format. The fluorescence intensity (405 nm excitation, 460/530 nm emission) was measured using an EnVision plate reader. Data was normalized relative to 9-cis-retinoic acid control (500 nM, 100%), and DMSO only wells (basal, 0%). Concentration-response titration points for each compound were fitted to the Hill equation yielding concentrations of half-maximal inhibition (IC50) and maximal response (efficacy) values. qHTS protocol for RXR-alpha beta-lactamase assay in antagonist mode [Step] [Parameter] [Value] [Description] 1. Reagent; 5 uL; 2500 cells/well 2. Incubation; 37 C for 4 hrs 3. Compounds; 23 nL; 0.59 nM to 92 uM 4. Controls (DMSO); 23 nL 5. Agonist (Stimulator); 1uL; 9-cis-retinoic acid at 500 nM and 100 nM final concentrations 6. Incubation; 37 C for 18 hrs 7. Detection reagent; 1 uL of CCF4-dye 8. Incubation; RT for 2 hrs 9. Detection; Fluorescence; Envision plate reader
On the technique in general: qHTS replaces the single test concentration by a dilution series.
For the molecule `COC(C)(C)CCC[C@H](C)C/C=C/C(C)=C/C(=O)OC(C)C`, the max response was 6.26%.

As for `CCOP(=S)(OCC)OC(Cl)C(Cl)(Cl)Cl` (stereo not given), the max response is -15%. Regarding `CC(Oc1cccc(Cl)c1)C(=O)O` (stereo not given), the max response was -12.8%. Take `COCc1cnc(C2=NC(C)(C(C)C)C(=O)N2)c(C(=O)O)c1` (stereo not given): the max response is 6.51%.

Consider `CCOP(=O)(SC(C)CC)N1CCSC1=O` (stereo not given), for which the max response is 14.8%. As to `CC1(C)CCC(Cc2ccc(Cl)cc2)C1(O)Cn1cncn1` (stereo not given), the max response was -14.3%. Consider `Nc1c(Cl)c(F)nc(OCC(=O)O)c1Cl`, for which the max response was -9.36%.

On to `OC(c1ccc(Cl)cc1)(c1cncnc1)c1ccccc1Cl` (stereo not given), for which the max response was -39.6%. On to `CCNc1nc(Cl)nc(NC(C)(C)C#N)n1`, for which the max response is -7.14%. As for `CCCCCCCCCCCCN(C)C`, the max response is -14.3%. As to `CC(C1CC1)C(O)(Cn1cncn1)c1ccc(Cl)cc1` (stereo not given), the max response was -4.42%.

Consider `CCOP(N)(=O)Oc1ccc(SC)c(C)c1` (stereo not given), for which the max response is -26.2%. For `CNC(=O)N(C)c1nc2ccccc2s1`, the max response was -2.41%. With `O=C(CCl)c1ccccc1`, the max response is 9.61%. Still for that read-out and setting: to `CC(Oc1ccc(Cl)cc1Cl)C(=O)O` (stereo not given) belongs 1.72%; to `CCOP(=O)(OCC)OP(=O)(OCC)OCC`, -9.63%; to `Clc1ccccc1-c1nnc(-c2ccccc2Cl)nn1`, -5.51%. Take `CCC(C)(C)c1cc(-n2nc3ccccc3n2)c(O)c(C(C)(C)CC)c1`: the max response is 11.8%.

On to `CCSCc1ccccc1OC(=O)NC`, for which the max response was -13%. On the same count and under the same terms, to `CCCC1COC(Cn2cncn2)(c2ccc(Cl)cc2Cl)O1` (stereo not given) belongs 2.1%; to `CCOP(=O)(NC(C)C)Oc1ccc(S(C)=O)c(C)c1` (stereo not given), 0.125%; to `CC1(C)C(C(=O)OC(C#N)c2cccc(Oc3ccccc3)c2)C1(C)C` (stereo not given), -14.5%. For the molecule `COc1nn(C(=O)NS(=O)(=O)c2ccccc2OC(F)(F)F)c(=O)n1C`, the max response was -13.4%.

`COc1cccc(C(=O)NN(C(=O)c2cc(C)cc(C)c2)C(C)(C)C)c1C`: the max response is -0.788%. Still for that read-out and setting: for `CC(C)=CC1C(C(=O)OCc2coc(Cc3ccccc3)c2)C1(C)C` (stereo not given) the value was 3.05%; for `CC1(C(=O)Nc2ccc(O)c(Cl)c2Cl)CCCCC1`, -4.55%. Regarding `CCOc1nc(C(Cl)(Cl)Cl)ns1`, the max response was 3.55%.

In the case of `COC(=O)N(OC)c1ccccc1COc1ccn(-c2ccc(Cl)cc2)n1`, the Potency is 3.16 µM (active).

Consider `O=C(O)c1c(Cl)ccc2cc(Cl)cnc12`, for which the max response was -13.1%. On to `C=CC(=O)OCC(CO)(COC(=O)C=C)COC(=O)C=C`, for which the Potency was 5.62 µM (active). With `CCOP(=S)(OCC)Oc1ncn(-c2ccccc2)n1`, the max response is -7.83%.

In the case of `Cc1cc(Cl)ccc1N=CN(C)C`, the max response was -16.2%. With `CNP(=O)(OC)Oc1ccc(C(C)(C)C)cc1Cl` (stereo not given), the max response was 11.9%. `O=C1C=CC(=O)c2ccccc21`: the max response was -12.9%.

With `N#CCNC(=O)c1cnccc1C(F)(F)F`, the max response is -7.71%.

Consider `O=[As](O)(O)O`, for which the max response is -6.13%. Same read-out and setting: to `[CH3][Sn]([CH3])([Cl])[Cl]` belongs -24.3%. The same measure, in the same setting: for `CCOP(=O)(OCC)SCSP(=S)(OCC)OCC` the value was -11.3%. With `COP(=O)(NC(C)=O)SC` (stereo not given), the max response is -12.8%. On the same count and under the same terms, for `CC(C)C(=O)OCC(C)(C)C(OC(=O)C(C)C)C(C)C` (stereo not given) the value was -12.8%.
